Assay results reported in PubChem BioAssay (EPA / NIEHS).
Inconclusive results are not listed. Calls of active or inactive are those of the source. Rule for the calls, unless noted: active = hit-call score of the fitted dose curve at least 0.9, where 1 is the maximum; inactive = score below 0.9.

Key:
[1] = read-out: Macrophage colony-stimulating factor (MCSF), CSF1 (gene 1435); test: BSK_LPS_MCSF: BioMAP Diversity Plus: LPS Assay for Macrophage colony-stimulating factor (MCSF) Biomarker Activity (AID 2283083); details: primary human HUVEC with PBMC; actives raise or lower the signal
In short: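 Compound is added to a human vascular primary co-culture of umbilical vein endothelium and blood mononuclear cells. After 24 h, M-CSF is quantified by ELISA. Signal changes are fitted in both directions against DMSO.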

[2] = read-out: Tissue Factor, F3 (gene 2152); test: BSK_LPS_TissueFactor: BioMAP Diversity Plus: LPS Assay for Tissue Factor Biomarker Activity (AID 2283084); details: primary human HUVEC with PBMC; actives raise or lower the signal
In short: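 In this co-culture system of umbilical vein endothelium with PBMC, stimulated with LPS, cell-surface CD142 is detected by ELISA at 24 h. Endpoint values derive from bidirectional fitting, DMSO serving as baseline.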

[3] = read-out: Tumor necrosis factor (Homo sapiens) (UniProt P01375); test: BSK_LPS_TNFa: BioMAP Diversity Plus: LPS Assay for Tumour Necrosis Factor alpha (TNFa) Biomarker Activity (AID 2283085); details: primary human HUVEC with PBMC; actives raise or lower the signal;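 for AC50: TNFa protein level quantified by ELISA in the co-culture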
In short: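 Read-out is ELISA of TNFa in primary human endothelial cell–PBMC co-cultures at 24 h after compound. Activity in either direction was fitted against DMSO.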

[4] = read-out: Vascular cell adhesion molecule 1 (VCAM1), VCAM1 (gene 7412); test: BSK_LPS_VCAM1: BioMAP Diversity Plus: LPS Assay for Vascular cell adhesion molecule 1 (VCAM1) Biomarker Activity (AID 2283086); details: primary human HUVEC with PBMC; actives raise or lower the signal
In short: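 HUVEC + PBMC co-culture, LPS system; compound 24 h; VCAM-1 by ELISA; bidirectional fit vs DMSO control; parallel SRB (0.1%, TCA-fixed, 560 nm) for cytotoxicity.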

CD38, CD38 (gene 952) = test: BSK_SAg_CD38: BioMAP Diversity Plus: SAg Assay for CD38 Biomarker Activity (AID 2283087); details: primary human HUVEC with PBMC; actives raise or lower the signal
In short: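 Human HUVEC plus PBMC co-culture stimulated with superantigen; CD38 measured by ELISA 24 h after chemical dosing. Fluorescence read-out, bidirectional fit against DMSO; cytotoxicity tracked in parallel by SRB and Alamar Blue.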

CD40, CD40 (gene 958) = test: BSK_SAg_CD40: BioMAP Diversity Plus: SAg Assay for CD40 Biomarker Activity (AID 2283088); details: primary human HUVEC with PBMC; actives raise or lower the signal
In short: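 Fluorescence ELISA read-out of CD40 from umbilical vein endothelium plus peripheral blood mononuclear cells, sampled 24 h after dosing. Values come from bidirectional curve fitting with DMSO as baseline.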

CD69, CD69 (gene 969) = test: BSK_SAg_CD69: BioMAP Diversity Plus: SAg Assay for CD69 Biomarker Activity (AID 2283089); details: primary human HUVEC with PBMC; actives raise or lower the signal
In short: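 HUVEC co-cultured with PBMC were dosed with chemical, and CD69 was measured by ELISA with fluorescence read-out 24 h later. Bidirectional curve fitting used DMSO as negative control and activity baseline.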

[5] = read-out: E-selectin (Homo sapiens) (UniProt P16581); test: BSK_SAg_Eselectin: BioMAP Diversity Plus: SAg Assay for Eselectin Biomarker Activity (AID 2283091); details: primary human HUVEC with PBMC; actives raise or lower the signal
In short: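 Primary human endothelial cells and peripheral blood mononuclear cells were co-cultured and exposed to chemical for 24 hours. E-selectin levels were then quantified by ELISA, with bidirectional curve fitting normalised to DMSO controls.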

[6] = read-out: Monokine induced gamma interferon (MIG), CXCL9 (gene 4283); test: BSK_SAg_MIG: BioMAP Diversity Plus: SAg Assay for Monokine induced gamma interferon (MIG) Biomarker Activity (AID 2283092); details: primary human HUVEC with PBMC; actives raise or lower the signal
In short: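 HUVEC plus human PBMC co-culture, chemicals dosed and MIG (CXCL9) quantified by ELISA at 24 h. Bidirectional curve fitting against DMSO as negative control and baseline, so both gain and loss of signal count as activity.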

[7] = BSK_SAg_PBMCCytotoxicity: PBMC Cytotoxicity Assessment in the BioMAP Diversity Plus: SAg Assay (AID 2283093); details: primary human HUVEC with PBMC;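 note: PBMC viability measured as Alamar Blue reduction fluorescence at 546/580 nm; fitted both ways against DMSO so a hit may be loss or gain of signal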;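 for AC50: PBMC superantigen activated with SEB plus TSST-1 one hour after compound addition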
In short: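 Compound added to 75,000 PBMC/well for 1 h; SEB and TSST-1 then added at 20 ng/mL final each; 90 h incubation; Alamar Blue 6 h; read 546/580 nm ex/em. Activity fitted bidirectionally relative to DMSO baseline.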

[8] = read-out: Interleukin-8 (IL8), CXCL8 (gene 3576); test: BSK_SAg_IL8: BioMAP Diversity Plus: SAg Assay for Interleukin-8 (IL8) Biomarker Activity (AID 2283094); details: primary human HUVEC with PBMC; actives raise or lower the signal
In short: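 ELISA read-out of IL-8 in a primary human vascular co-culture (umbilical vein endothelium plus PBMC), taken 24 h after compound addition. Values derive from bidirectional fits against DMSO negative controls.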

[9] = BSK_SAg_Proliferation: Cell Proliferation Assessment in the BioMAP Diversity Plus: SAg Assay (AID 2283095); details: primary human HUVEC with PBMC;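 note: relative cell number as total protein by SRB absorbance in sub-confluent culture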
In short: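 Cells (endothelium plus PBMC, human primary) were dosed with chemical, cultured 96 h, fixed in 10% TCA and stained with 0.1% SRB. Absorbance at 560 nm gave relative protein, fitted bidirectionally relative to DMSO.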

[10] = BSK_SAg_SRB: Viability Assessment in the BioMAP Diversity Plus: SAg Assay (AID 2283096); details: primary human HUVEC with PBMC;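 note: cells read one day after compound addition; hits may be either gain or loss of signal compared with DMSO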
In short: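 Total protein by sulforhodamine B staining, 24 h after dosing, in HUVEC–PBMC co-culture; DMSO-referenced bidirectional fitting.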

[11] = target: human CYP1A2, CYP1A2 (gene 1544) (UniProt P05177); test: NVS_ADME_hCYP1A2: NovaScreen (NVS) CYP450-related Enzyme Activity (ADME) Assay for human CYP1A2 (AID 2283102; active = hit-call score of the fitted dose curve at least 0.9, where 1 is the maximum)
Sequence of human CYP1A2, CYP1A2 (gene 1544) (P05177 whole entry, looked up): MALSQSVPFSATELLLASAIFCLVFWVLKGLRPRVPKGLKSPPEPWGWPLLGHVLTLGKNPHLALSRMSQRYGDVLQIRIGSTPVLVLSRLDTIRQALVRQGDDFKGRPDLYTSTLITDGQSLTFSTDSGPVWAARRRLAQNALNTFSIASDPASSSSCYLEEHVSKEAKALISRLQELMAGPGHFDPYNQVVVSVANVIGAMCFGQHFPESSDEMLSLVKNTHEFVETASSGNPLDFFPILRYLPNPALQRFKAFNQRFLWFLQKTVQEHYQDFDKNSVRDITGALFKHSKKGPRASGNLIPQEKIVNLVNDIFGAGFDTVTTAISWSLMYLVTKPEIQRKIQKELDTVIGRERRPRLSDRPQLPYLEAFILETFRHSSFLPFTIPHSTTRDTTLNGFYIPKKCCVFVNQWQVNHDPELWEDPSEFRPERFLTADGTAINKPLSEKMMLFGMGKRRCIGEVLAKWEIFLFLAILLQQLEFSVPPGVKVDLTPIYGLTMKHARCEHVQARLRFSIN
In short: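 Compounds were tested at 10 uM in duplicate against recombinant CYP1A2 produced in insect cells. Enzyme activity was measured by fluorescence 0.5 h after dosing, with loss of signal versus acetonitrile control. Active compounds were re-tested in concentration series.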

[12] = target: human CYP1A1, CYP1A1 (gene 1543) (UniProt P04798); test: NVS_ADME_hCYP1A1: NovaScreen (NVS) CYP450-related Enzyme Activity (ADME) Assay for human CYP1A1 (AID 2283100; active = hit-call score of the fitted dose curve at least 0.9, where 1 is the maximum)
Sequence of human CYP1A1, CYP1A1 (gene 1543) (P04798 whole entry, looked up): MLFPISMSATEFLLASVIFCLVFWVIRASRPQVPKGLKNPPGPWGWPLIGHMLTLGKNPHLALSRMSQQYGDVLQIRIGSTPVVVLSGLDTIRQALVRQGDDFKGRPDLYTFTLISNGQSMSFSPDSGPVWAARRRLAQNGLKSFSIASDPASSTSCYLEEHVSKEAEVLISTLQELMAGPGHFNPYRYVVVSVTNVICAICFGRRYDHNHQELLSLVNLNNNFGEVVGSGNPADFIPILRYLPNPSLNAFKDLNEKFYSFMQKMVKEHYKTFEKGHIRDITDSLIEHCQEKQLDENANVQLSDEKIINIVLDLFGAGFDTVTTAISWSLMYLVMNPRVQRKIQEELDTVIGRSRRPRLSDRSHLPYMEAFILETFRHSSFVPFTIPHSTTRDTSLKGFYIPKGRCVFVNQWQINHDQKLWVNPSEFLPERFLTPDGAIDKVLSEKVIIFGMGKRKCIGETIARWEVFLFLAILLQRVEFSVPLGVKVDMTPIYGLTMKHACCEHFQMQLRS
In short: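 Compounds first went through duplicate single-concentration testing at 10 uM against purified CYP1A1. Those passing a threshold such as 30% inhibition entered singleton dose-response, highest concentration 20 uM. Signal was fluorescence measured after 1 hour.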

[13] = target: human CYP2D6, CYP2D6 (gene 1565) (UniProt P10635); test: NVS_ADME_hCYP2D6: NovaScreen (NVS) CYP450-related Enzyme Activity (ADME) Assay for human CYP2D6 (AID 2283107; active = hit-call score of the fitted dose curve at least 0.9, where 1 is the maximum)
Sequence of human CYP2D6, CYP2D6 (gene 1565) (P10635 whole entry, looked up): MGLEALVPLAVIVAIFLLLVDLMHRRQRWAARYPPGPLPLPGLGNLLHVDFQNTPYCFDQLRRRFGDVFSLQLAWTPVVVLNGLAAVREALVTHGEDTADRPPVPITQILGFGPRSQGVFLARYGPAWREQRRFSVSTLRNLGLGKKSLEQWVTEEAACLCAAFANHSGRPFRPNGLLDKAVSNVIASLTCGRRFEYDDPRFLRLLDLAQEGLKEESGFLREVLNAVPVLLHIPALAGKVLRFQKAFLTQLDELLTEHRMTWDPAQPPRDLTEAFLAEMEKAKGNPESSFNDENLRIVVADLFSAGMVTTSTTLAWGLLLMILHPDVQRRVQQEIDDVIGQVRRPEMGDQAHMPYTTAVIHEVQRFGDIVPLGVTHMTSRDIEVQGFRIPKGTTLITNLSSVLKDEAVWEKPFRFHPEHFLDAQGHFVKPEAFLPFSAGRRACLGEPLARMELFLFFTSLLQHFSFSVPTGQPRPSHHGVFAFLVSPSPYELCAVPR
In short: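 Compounds were first tested in duplicate at 10 uM against recombinant enzyme produced in insect cells, with substrate turnover measured by fluorescence after 1 hour. Decreased signal, referenced to acetonitrile vehicle, was taken as reduced enzyme activity. Active chemicals went on to concentration-response testing.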

Sequence of E-selectin (Homo sapiens) (P16581 whole entry, looked up): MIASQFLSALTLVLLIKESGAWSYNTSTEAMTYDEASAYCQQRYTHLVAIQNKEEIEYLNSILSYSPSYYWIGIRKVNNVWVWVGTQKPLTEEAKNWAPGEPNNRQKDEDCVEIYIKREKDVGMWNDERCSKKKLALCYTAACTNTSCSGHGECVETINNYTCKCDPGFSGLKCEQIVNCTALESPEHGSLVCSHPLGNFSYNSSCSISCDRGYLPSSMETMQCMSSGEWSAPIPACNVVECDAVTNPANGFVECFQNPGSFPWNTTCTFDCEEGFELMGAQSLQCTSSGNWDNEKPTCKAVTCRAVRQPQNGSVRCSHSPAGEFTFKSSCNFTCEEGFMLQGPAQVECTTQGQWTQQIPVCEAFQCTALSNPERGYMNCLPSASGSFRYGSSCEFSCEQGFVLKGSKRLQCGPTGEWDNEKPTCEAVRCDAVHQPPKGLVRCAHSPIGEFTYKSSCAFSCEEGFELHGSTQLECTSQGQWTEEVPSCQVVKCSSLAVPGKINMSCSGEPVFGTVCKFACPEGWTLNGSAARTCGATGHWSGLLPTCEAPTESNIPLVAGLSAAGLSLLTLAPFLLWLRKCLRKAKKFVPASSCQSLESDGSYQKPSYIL
Sequence of Tumor necrosis factor (Homo sapiens) (P01375 whole entry, looked up): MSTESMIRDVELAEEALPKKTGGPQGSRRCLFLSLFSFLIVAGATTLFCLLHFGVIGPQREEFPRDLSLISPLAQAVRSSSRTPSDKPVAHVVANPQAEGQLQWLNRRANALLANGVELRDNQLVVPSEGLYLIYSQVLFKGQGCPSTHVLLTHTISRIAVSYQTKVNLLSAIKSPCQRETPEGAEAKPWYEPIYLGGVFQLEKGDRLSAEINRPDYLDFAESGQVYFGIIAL

SMILES	outcome [1]	outcome [2]	outcome [3]	outcome [4]	outcome (CD38, CD38 (gene 952))	outcome (CD40, CD40 (gene 958))	outcome (CD69, CD69 (gene 969))	outcome [5]	outcome [6]	outcome [7]	outcome [8]	AC50 [9]	outcome [10]	outcome [11]	AC50 (CD38, CD38 (gene 952))	AC50 [7]	outcome [9]	outcome [12]	outcome [13]	AC50 [3]
O=C(O)CN(CC(=O)O)CC(=O)O	inactive	inactive	inactive	inactive	inactive	inactive	inactive	inactive	inactive	inactive	inactive	29.1 µM (active)	inactive	inactive						
CCCCCCCCCCCCCCOS(=O)(=O)O	inactive	inactive	inactive	inactive		inactive	inactive	inactive	inactive		inactive		inactive		20 µM (active)	34.2 µM (active)	inactive			
CC(=O)OC1CC(C)OC(C)O1 (centres undefined)	inactive	inactive	inactive	inactive	inactive	inactive	inactive	inactive	inactive	inactive	inactive	13.5 µM (active)	inactive					inactive	inactive	
CC(C)(C)c1ccccc1	inactive	inactive	inactive	inactive	inactive	inactive	inactive	inactive	inactive	inactive	inactive		inactive				inactive			
CC(=O)O	inactive	inactive	inactive	inactive	inactive	inactive	inactive	inactive	inactive	inactive	inactive		inactive				inactive			
NC=O	inactive	inactive	inactive	inactive	inactive	inactive	inactive	inactive	inactive	inactive	inactive		inactive				inactive			
CC(C)NCC(O)c1ccc(O)c(O)c1 (centres undefined)	inactive	inactive		inactive	inactive	inactive	inactive	inactive	inactive		inactive	24.5 µM (active)	inactive			13.5 µM (active)				0.262 µM (active)
